# Only some compounds are listed: those with a hit (about 13% of all), similar ones and a draw of the others.
# USP17 inh: inhibitors of human USP17 deubiquitinase. purified USP17, Ub-rhodamine cleavage fluorescence, 3 h. hit rate 6.5% among 47,000. inhibition, % at 50 µM. AID 1645855, 2021. Ubiquitin carboxyl-terminal hydrolase 17-like protein 5 (Homo sapiens), A8MUK1
# USP7 inh: inhibitors of human USP7 deubiquitinase | inhibition, % at 20 µM | Ubiquitin carboxyl-terminal hydrolase 7 (Homo sapiens), Q93009 | purified USP7, Ub-rhodamine cleavage fluorescence | AID 1645854, 2021 | hit rate 0.3% among 47,000
# USP30 block: inhibitors of human USP30 deubiquitinase. hit rate 5.3% among 47,000. inhibition, % at 25 µM. AID 1645860, 2021. purified USP30, Ub-rhodamine cleavage fluorescence. Ubiquitin carboxyl-terminal hydrolase 30 (Homo sapiens), Q70CQ3
# USP10 inh: inhibitors of human USP10 deubiquitinase; Ubiquitin carboxyl-terminal hydrolase 10 (Homo sapiens), Q14694; purified USP10, Ub-rhodamine fluorescence, 60 min; inhibition, % at 20 µM; hit rate 1.1% among 47,000
# UCHL1 inh: inhibitors of human UCHL1 deubiquitinase | AID 1645859, 2021 | purified UCHL1, Ub-rhodamine cleavage fluorescence | Ubiquitin carboxyl-terminal hydrolase isozyme L1 (Homo sapiens), P09936 | inhibition, % at 20 µM | hit rate 0.2% among 47,000
# USP8 inh: inhibitors of human USP8 deubiquitinase | Ubiquitin carboxyl-terminal hydrolase 8 (Homo sapiens), P40818 | inhibition, % at 20 µM | purified USP8, Ub-rhodamine cleavage fluorescence, 30 min | hit rate 4.2% among 47,000
# Hits are given with their value; - = inactive; . = no result shown. No stated cut-off is given here; in the data, active means inhibition above about 30%; inactive means the rest.
SMILES,USP17 inh,USP7 inh,USP30 block,USP10 inh,UCHL1 inh,USP8 inh
Cc1cc(C)c2cc(CN(C(=O)Nc3ccc(Cl)cc3)C3CCCC3)c(=O)[nH]c2c1,-,-,36,-,-,-
CCOC(=O)c1noc2ncnc(Nc3ccc4c(c3)OCO4)c12,-,-,-,-,-,69
NC(=S)N=Nc1c(O)[nH]c2ccc(Br)cc12,-,-,34,-,-,-
CC(CCc1ccccc1)NC(=O)CSc1nnc2n(-c3ccccc3)c(=O)c3ccccc3n12 (configuration not stated),-,-,-,-,-,-
COc1cccc2cc(C(=O)N3CCc4nc(NC(=O)C5CCCO5)sc4C3)oc12 (configuration not stated),34.2,-,-,-,-,-
Cc1c(OCC(=O)NCc2ccccc2Cl)ccc2c3c(c(=O)oc12)CCC3,-,-,-,-,-,51.6
O=C(Cn1c(=O)n(-c2ccc(CC(=O)NC3CCCC3)cc2)c(=O)c2ccccc21)Nc1ccccc1[N+](=O)[O-],-,-,-,44,-,80
CC(C)CC(=O)N1CCCC1c1nnc(C(=O)Nc2cccc(F)c2)s1 (configuration not stated),-,-,-,-,-,-
COc1ccc(NC(=O)COC(=O)Cn2cnc3ccccc32)cc1OC,-,-,-,-,-,-
COc1ccccc1-c1nc(-c2cn(-c3cccc(Cl)c3)nn2)no1,-,51.4,46.0,71.4,-,96.0
COc1ccc2c(=O)c3c(oc2c1)C(=O)N(CCN1CCOCC1)C3c1cccc(F)c1 (configuration not stated),-,-,-,-,-,-
COc1cc(OC)cc(C(=O)NC(C(=O)OCC(=O)c2c[nH]c3ccccc23)C(C)C)c1 (configuration not stated),-,-,-,-,-,-
O=C(COc1cc2oc(=O)c3c(c2cc1Cl)CCC3)N1CCCC1,-,-,-,-,-,-
Cc1ccc(/C=C/C(=O)Nc2ccc3c(c2)OCCO3)cc1,-,-,-,-,-,-
Cc1cc(C)nc(N2CCC(N(CC3CC3)C(=O)c3cccnc3)CC2)n1,-,-,-,-,-,-
NC(=O)c1cc(C2CN(C(=O)c3ccncc3)CCO2)nc2ccccc12 (configuration not stated),-,-,-,-,-,-
COc1ccc2[nH]cc(CCN=C(NC(=O)C(C)C)Nc3nc(C)cc(C)n3)c2c1,-,-,-,-,-,-
COc1ccc(C2CC(=O)C3=C(C2)Nc2ccccc2N(C(=O)c2ccccc2)C3c2ccc(C(C)(C)C)cc2)cc1 (configuration not stated),-,-,-,-,-,-
Cc1cccc(NC(=O)Nc2ccc(C)n(CC(=O)Nc3ccc(C)c(C)c3)c2=O)c1,-,-,-,42.5,-,73.8
COc1cc(OC)cc(-c2nc(-c3cn(-c4cccc(F)c4)nn3)no2)c1,-,-,64.6,-,-,61.6
NC(=O)C1CCN(C(=O)c2nnn(-c3ccccc3)n2)CC1,-,-,34,-,-,-
Cc1ccc(NC(=O)CSc2nnc(-c3cccnc3)o2)cc1F,-,-,-,-,-,-
O=C(Nc1ccc(Cl)cc1)c1nc(-n2cnnc2)ccc1Cl,35.8,-,-,-,-,-
CCc1nc2c(NC(=O)c3ccc4c(c3)OCO4)cccn2n1,-,-,-,-,-,-
COc1cnc(-c2ccccn2)nc1Sc1ccccc1Cl,38.8,-,87.2,-,-,-
CCOc1ccc(C(=O)OCC(=O)Nc2ccc3c(c2)OCCO3)cc1OC,-,-,-,-,-,-
COC1C(CO)O[C@@H](O[C@H](C[C@@]2(C)[C@H](C)CCC(=O)[C@@H]2C)/C(C)=C/Cc2c(O)c(Cl)c(C)c(C=O)c2O)C(O)C1O (some centres not stated),-,-,-,-,-,-
Cc1ccc(S(=O)(=O)N2CCOC23CCN(C(=O)c2ccccc2)CC3)cc1,-,-,32.9,-,-,-
CCN(CC)c1ccc(C(=O)CN2CCC(S(=O)(=O)c3ccc(-c4ccco4)cc3)CC2)cc1,31.2,-,-,-,-,-
